VCAM1 TNFa pot: TNF alpha stimulated VCAM1 expression potentiation. HUVEC TNFa-stimulated VCAM-1 immunofluorescence, high-content imaging; scaled per plate to unstimulated/TNFa-only wells. activation, % at 2 µM. hit rate 0.19% among 93,000. AID 808;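 active = activation above the screen mean plus 3 SD, with well images confirming the hit on visual review, cut at about 28% in these data, passing the limit was not always enough; inconclusive = activation above that limit but images do not confirm it; inactive = activation not above that limit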;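 note: signal is the number of cytoplasmic VCAM-1 stained grains per positive cell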
VCAM1 pot confirm: enhancers of VCAM1 induction in HUVEC – imaging, triplicate retest, confirmation; HUVEC TNFa-stimulated VCAM-1 immunofluorescence imaging; 230 tested, under 10 active; shares compounds with VCAM1 TNFa pot; activation, % at 2 µM;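 active = activation above 30% in triplicate retests at 2 µM, then confirmed by visual review of the well images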
Of the large screens only hits and unclear results are named; the others gave an inactive call (follow-up assays come after a bar, where shown). The entries come from a sample that favours hits as a whole.

CC(C)(C)c1ccc(OCC(=O)N2CCN(C=O)CC2)cc1	VCAM1 TNFa pot 68.9 | VCAM1 pot confirm inactive
CC(C)CCNC(=O)CSc1nnc(-c2ccc(S(=O)(=O)N3CCCC3)cc2)n1C	none
Cc1c(Cl)cccc1-n1ccnc1SCC(=O)O	none
Cc1ncoc1C(=O)Nc1ccc2c(c1)OCCO2	VCAM1 TNFa pot 81 | VCAM1 pot confirm inactive
CC1CCCCC1NC(=O)c1ccc2c(c1)[nH]c(=O)n2C1CCCC1 (stereo unspecified)	none
Cn1ccnc1C(=O)c1cc(=O)c2ccccc2o1	none
COc1ccc(CCNC(=O)C2CCN(S(=O)(=O)N3CCCCCC3)CC2)cc1OC	none
O=C(Cc1ccccc1)Nn1cnc2ccccc21	none
COCc1cc(Sc2c(Cl)cccc2Cl)nc(-c2ccccc2)n1	none
OC(COCc1ccc2c(c1)OCO2)CN1CCN(Cc2ccccc2)CC1 (stereo unspecified)	none
C/C=C(\C)CN1CCN(c2ccc(C)cc2)CC1	none
CCCCOC(=O)n1c(SCC(=O)N(C)C)nc2ccccc21	none
COCc1nc2ccccc2n1CCCOc1ccccc1	VCAM1 TNFa pot inconclusive | VCAM1 pot confirm inactive
Cn1c(SCC(=O)NCc2ccc(F)cc2)nc2ccccc21	VCAM1 TNFa pot 49.9 | VCAM1 pot confirm inactive
COCCNC(=O)CSc1nc2ccccc2c(=O)n1CC1CCCO1 (stereo unspecified)	none
Cc1nc2ccccc2n1CC(=O)NCc1ccccc1	none
C/C(=N\NC(=O)Cc1cccn1C)c1ccc2ccccc2c1	VCAM1 TNFa pot inconclusive | VCAM1 pot confirm inactive
COC(=O)C1=C(O)C(C(=O)OC)C(c2ccc(C)cc2)C(C#N)(C#N)C1c1ccc(C)cc1 (stereo unspecified)	none
O=S(=O)(Cc1cc(Sc2ccc(Cl)cc2)nc(-c2ccccc2)n1)c1ccccc1	VCAM1 TNFa pot 50 | VCAM1 pot confirm inactive
CC1(C)CC(=O)c2cnc(N3CCc4ccccc4C3)nc2C1	none
O=S(=O)(NCc1cc(-c2ccccc2Cl)no1)c1ccc(Cl)cc1	none
C=CCn1c(SC(C)C(=O)NC2(C#N)CCCCC2)nnc1-c1ccc(OC)cc1 (stereo unspecified)	none
NS(=O)(=O)c1ccc(CCNC(=O)C2CCCCC2)cc1	VCAM1 TNFa pot 33 | VCAM1 pot confirm inactive
CC(C)COC(=O)n1c(SCC(=O)N(C)C)nc2ccccc21	none
O=C(COc1ccc2ccccc2c1)N1CCN(c2ccccc2O)CC1	none
COC(=O)c1c(NC(=O)CSc2nnc(-c3cccnc3)n2Cc2ccco2)sc(C)c1C	none
CCC1(COC(NC(=O)c2cccnc2)(C(F)(F)F)C(F)(F)F)COC1	none
Cc1ccc(N2CCN(C(=O)N3CCCC3)CC2)cc1C	none
O=C(COc1cccc(C(F)(F)F)c1)Nc1ccc(S(=O)(=O)N2CCCC2)cc1	none
CC1(C(=O)O)Cc2ccccc2C(=O)O1 (stereo unspecified)	none
COc1ccccc1CC(=O)N1CCCc2ccccc21	none
N#Cc1c2c(c(=S)n(-c3ccccc3)c1N)CCCC2	VCAM1 TNFa pot 83 | VCAM1 pot confirm inactive
CCCn1c(SCC(=O)Nc2sc(C)c(C)c2C(=O)OCC)nc2c1c(=O)n(C)c(=O)n2C	VCAM1 TNFa pot 31 | VCAM1 pot confirm inactive
CCOC(=O)c1cnn(-c2nc(-c3ccc(C)cc3)cs2)c1C(F)(F)F	none
Cc1cccc(N2CCN(C(=O)NCc3ccc(Cl)cc3)CC2)c1	none
Cc1ccc(S(=O)(=O)N2CCOCC2)cc1C(=O)OCC(=O)N1CCc2ccccc2C1	none
COC(=O)c1nn(-c2cccc(C(F)(F)F)c2)c(=O)cc1Sc1ccccn1	none
Nc1nnc(SCc2ccccc2F)n1-c1ccccc1	none
COC(=O)c1ccccc1S(=O)(=O)N(Cc1cc2cc3c(cc2[nH]c1=O)OCO3)C1CCCCC1	none
Cn1c(SCC(=O)NC2CCCCC2)nnc1-c1cccc(N)c1	none
CC(C)(C)NC(=O)Cn1c(SCC(N)=O)nc2ccccc21	none
CCOc1ccc2sc(NS(=O)(=O)c3ccc(OC)c(OC)c3)nc2c1	VCAM1 TNFa pot 61 | VCAM1 pot confirm inactive
CCOC(=O)c1ccccc1-c1csc(NS(=O)(=O)c2ccc(Cl)cc2)n1	none
CCCCCOP(=O)(OCCCCC)C1(NS(=O)(=O)c2ccccc2)C=CC(=O)c2ccccc21 (stereo unspecified)	none
CCCC(=O)NCCCc1nc2ccccc2n1CCC	none
CCc1nnc(NC(=O)CSc2nnc(CSc3nc(C)cc(C)n3)o2)s1	none
N#CCCNC(=O)CCN1CCOCC1	none
C/C=C/c1ccc(OCCn2cncn2)c(OC)c1	none
C=CCn1c(SCc2ccccc2C#N)nnc1-c1ccccc1O	none
CCc1ccccc1NC(=O)c1nnn(CC(=O)Nc2cccc(C)c2C)c1N	none
CC(C)NC(=O)CSc1nnc(-c2ccc(C(C)(C)C)cc2)n1C	VCAM1 TNFa pot inconclusive | VCAM1 pot confirm inactive
CC(C)(C)NC(=O)NC(=O)COC(=O)c1cc(=O)[nH]c2ccccc12	none
CC(C)CC(=O)NCC(C)NC(=O)CC(C)C (stereo unspecified)	none
O=C(Nc1ccc2c(c1)CCC2)c1cnccn1	none
O=C(N/N=C/c1ccccc1Cl)c1cccc(F)c1	VCAM1 TNFa pot 56 | VCAM1 pot confirm inactive
O=C(CCSc1nnc(-c2ccco2)o1)Nc1ccccc1	VCAM1 TNFa pot 44 | VCAM1 pot confirm inactive
CCc1noc(C)c1C(=O)Nc1sc(C(=O)N(C)C)c(C)c1C(=O)OC	none
CCOC(=O)c1cc(-c2ccccc2)sc1NC(=S)Nc1cccc(C)n1	none
Cc1cc(C(F)(F)F)nn1CC(=O)Nc1ccc(Br)c2cccnc12	none
Cc1nonc1NCn1nnc2ccccc21	none
C=CCNC(=O)CN1CCC(n2c(C)nc3cc(C(F)(F)F)ccc32)CC1	VCAM1 TNFa pot 58 | VCAM1 pot confirm inactive
Cc1ccc(SCc2nc(-c3cccnc3)no2)cc1	none
CC1CCN(C(=S)c2ccccc2O)CC1	none
COc1cccc(OC)c1NC(=O)CN1CCC(NC(=O)c2cccc(F)c2)CC1	none
O=C(N/N=C/C(Cl)=C\c1ccccc1)c1cnccn1	VCAM1 TNFa pot 63 | VCAM1 pot confirm inactive
CCOC(=O)CNC(=O)CSc1nc2sc(C)c(C)c2c(=O)n1C	none
CCOC(=O)c1nnc2c(Br)c(-c3ccccc3)nn2c1C	none
COc1ccc(C2C=C(c3cccs3)Nc3nc(CCCO)nn32)cc1 (stereo unspecified)	none
CCCC(C(=O)NC1CCCC1)N(CCCN1CCOCC1)C(=O)c1snc(C(N)=O)c1N (stereo unspecified)	none
COc1ccc(CNC(=O)C2CCCN(S(=O)(=O)c3cnc[nH]3)C2)cc1 (stereo unspecified)	none
O=C1Nc2ccccc2C(=O)C1(Cl)Cc1ccccc1 (stereo unspecified)	none
Cc1nnc(NC(=O)c2cccc(F)c2)s1	none
Cc1ccc2nc(SCC(=O)Nc3ccc4c(c3)OCCO4)[nH]c2c1	none
COC(=O)c1sc(=S)n(-c2cccc(Cl)c2)c1N	none
Cn1nc(-c2ccccc2)c(C#N)c1Sc1cccc(Cl)c1	none
COC(=O)Nc1c(C)nn(Cc2ccccc2C)c1C	none
O=C(O)c1cn(C2CC2)c2cc(N3CCOCC3)c(F)cc2c1=O	none
CC1=CC(C)(C)N2C(=O)C3(C(C#N)=C(N)Oc4cc(C)oc(=O)c43)c3cccc1c32 (stereo unspecified)	none
O=S(=O)(NCCc1ccncc1)c1cc(Br)ccc1F	none
O=C(COC(=O)c1cccnc1Cl)c1cccc(Cl)c1	none
Cc1ccc(S(=O)(=O)/N=C(\c2ccc(Cl)cc2)N2CCOCC2)cc1	none
Cc1ccc(/C=C2/SC(=S)N(CC(=O)Nc3ncc(Cc4ccc(C)cc4)s3)C2=O)cc1	none
COc1ccc(CS(=O)(=O)/C(Cl)=C(/Cl)C(=O)Nc2ccc(OC)nc2)cc1	none
CCOc1ccc(C(=O)C2CCN(CC(=O)Nc3ccccc3N3CCOCC3)CC2)cc1	none
Cc1cccc(NC(=O)c2sc3nc(-c4ccccc4)cn3c2C)n1	VCAM1 TNFa pot 41.6 | VCAM1 pot confirm inactive
Cc1cccc(-c2nnc(SCCOc3ccc4c(C)cc(=O)oc4c3)o2)c1	none
